# HepG2 tox: qHTS for Inhibitors of TGF-b: Cytotox Counterscreen | HepG2 CAGA-GFP viability, ATP luminescence, 18 h | Potency, µM (top dose mostly 46.1 µM), most hits filed as cytotoxic | hit rate 0.76% among 410,000
#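 HepG2 CAGA-GFP cells (1000/well, DMEM with 1% FBS) received compound, then TGF-beta at 500 pg/mL final, and were incubated 18 hours at 37 degrees C. Viability was read by CellTiter-Glo luminescence. Media-only wells were set as complete cell-killing and DMSO as no toxicity.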
# TGFb SMAD3 inh: qHTS for Inhibitors of TGF-b; Potency, µM (highest dose often 46.1 µM), hits mostly inhibitors; HepG2 CAGA-GFP TGF-b/SMAD3 reporter, GFP fluorescence, 18 h; TGF-beta stimulated, 500 pg/mL final; AID 588855, 2011; hit rate 1.2% among 410,000; also: nearly all actives have a fitted effect of over 65% in size
#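 GFP signal (ex488/em500-530) from TGF-beta-stimulated HEPG2 CAGA-GFP cells, 500 pg/mL final, 18 h at 37 degrees C in DMEM plus 1% FBS, normalized to unstimulated and DMSO-stimulated controls.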
# IL-1B inflam inh: qHTS for Inhibitors of Inflammasome Signaling: IL-1-beta AlphaLISA Primary Screen. THP-1 LPS/ATP IL-1B secretion, AlphaLISA, 16 h; active compounds read low. activity change, % at 57.5 µM. hit rate 4.7% among 360,000. AID 743279, 2014; in the data active = activity change below about -50%; inconclusive = mostly about -30% to -49%
#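 THP-1 cells pretreated 1 hr with compounds (up to 57.5 uM final), then stimulated with LPS (250 ng/mL final) plus ATP (1.25 mM final); secreted IL-1B measured by AlphaLISA after 16 hr, decreased signal indicating inhibition.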
# S2 tox: Viability Counterscreen for Primary qHTS for Inhibitors of ATXN expression; S2 cells (HEK-293 line with an ATXN2-luciferase reporter) viability, CellTiter-Fluor protease fluorescence, 24 h; Potency, µM (series often up to 56.7 µM), hits mostly cytotoxic; hit rate 0.49% among 400,000; also: nearly all actives have a fitted effect of over 40% in size
# ATXN2 expr inh: Primary qHTS for Inhibitors of ATXN expression; HEK-293 ATXN2-luciferase reporter, luminescence, 24 h; Potency, µM (top dose mostly 57 µM), actives largely listed as inhibitors; hit rate 0.72% among 360,000; AID 1745845, 2022; also: nearly all actives have a fitted effect of over 55% in size
#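 qHTS (up to 57 uM final) was run with 24 h compound exposure of reporter cells at 37 °C. Each well was multiplexed: SteadyGlo luminescence measured ATXN2-luciferase expression after a fluorogenic Gly-Phe-AFC viability readout (25 uM final).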
# Numbers stand for hits; – = inactive; ? = inconclusive; · = no result given; ! = not confirmed by another sample; [ ] = another dose, or the depositor's remark. Hits are enriched below; roughly 5.7% of the tested compounds scored in any of these assays. Unless noted, calls follow the shape of the dose curve; as a rule, active = well fitted curve in the direction sought with a large enough effect; inconclusive = small, poorly fitted or top-dose-only effect, or another doubt; inactive = no such curve, though single readings can be large; an effect the other way counts as inactive or inconclusive.
SMILES,HepG2 tox,TGFb SMAD3 inh,IL-1B inflam inh,S2 tox,ATXN2 expr inh
CCc1ccccc1NC(=O)Cn1c(=O)n(CCCCCC(=O)NCc2ccc(C)cc2)c(=O)c2sccc21,–,–,·,–,–
COC(=O)c1ccc2nc(-c3ccco3)c(Cc3ccc(C)cc3)n2c1,–,?,–,–,–
CC(=O)c1cc(-c2ccc(F)cc2)n(CCC(=O)NC2CCCCC2)c1C,–,?,·,·,·
Cc1ccc(NCSc2ccc(Cl)cc2)cc1,–,–,?,–,–
CCOC(=O)C1=C(C)C(c2cccc(Oc3ccccc3)c2)NC(=S)N1 (centres undefined),–,?,-74,–,–[11.3 µM]
Cn1c(CCN2CCCCC2)nc2cc(NC(=O)COc3ccc(Cl)cc3)ccc21,–,–,-83.1,–,–
O=c1ccn([C@@H]2O[C@H](CO)[C@H](O)[C@H]2O)c(=O)[nH]1,·,·,·,·,–
CCOc1ccccc1OCCCC(=O)N1CCN(S(=O)(=O)c2ccc(Cl)cc2)CC1,–,–,–,–,–
COC(=O)[C@@]1(Cc2ccc(OC)cc2)[C@H]2c3cc(C(=O)N(C)C)n(C[C@H](O)CO)c3C[C@H]2CN1C(=O)c1ccccc1,–,–,–,–,–
Brc1ccc(CSc2nnc(-c3ccccn3)n2Cc2ccco2)cc1,–,?,–,–,–
COc1ccc(NCc2cc3cc4c(cc3n(CC(=O)Nc3ccccc3)c2=O)OCO4)cc1,–,–,·,·,·
COc1ccc(CCNC(=O)c2nc(SCc3ccccc3F)ncc2Cl)cc1OC,–,?,·,·,·
CCC(C)NC(=O)CCSc1nc(-c2ccc(OC)cc2)cc(C(F)(F)F)n1 (centres undefined),–,–,·,–,–
Cc1ccc(C)c(NC(=O)CN(C)C(=O)c2ccccc2OCc2ccc(Cl)cc2)c1,–,–,-67.8,?,–
CCOc1cc(CNC(=O)NC2COc3ccc(OC)cc3C2)cc(OCC)c1OCC (centres undefined),–,–,·,·,·
O=C(CC1C(=O)NCCN1Cc1ccc(-c2ccccc2)cc1)NCc1ccccc1 (centres undefined),–,?,-57,?,?
CN1CCN(CC(O)COc2ccc(C34CC5CC(CC(C5)C3)C4)cc2)CC1 (centres undefined),–,?,-99.1,–,–
Cc1nc([N+](=O)[O-])c(Br)n1CC(=O)c1ccc2ccccc2c1,10µM,?,-120.1,31.6µM,?
CN(C(=O)c1ccc(NC(=O)c2ccco2)cc1)c1ccccc1,7.9µM,–,–,·,–
Cc1ccc(S(=O)(=O)n2ccc3c(OCCOCCNCc4ccc(F)cc4)cccc32)cc1,–,?,-88,–,–
Cc1csc[n+]1CC(=O)c1ccc(I)cc1,–,–,·,·,·
C=C1C=C(C)n2ncc(C(=O)Nc3ccc(NC(C)=O)c(Cl)c3)c2N1,–,–,·,·,·
Cc1cc(N(C)C)cc(C)c1/C=C/c1cc[n+](C)c2ccccc12,–,8.91µM,·,·,·
O=C(CCN1C(=O)/C(=C\C=C\c2ccccc2)SC1=S)Nc1ccc(C(=O)O)cc1,–,–,-55,–,–
COc1cc(NC(=O)C2CCC(CNc3c(N4CCC(C)CC4)c(=O)c3=O)CC2)cc(OC)c1 (centres undefined),–,–,-62!,?,–
SMILES,HepG2 tox,TGFb SMAD3 inh,IL-1B inflam inh,S2 tox,ATXN2 expr inh
CCNc1ccc(Br)cc(C(=O)/C=C/c2ccc(Cl)cc2)c1=O,–,–,-100.3,·,22.4µM
CN1CC[C@H](c2c(O)cc(O)c3c(=O)cc(-c4ccccc4Cl)oc23)[C@@H](O)C1,–,0.224µM,·,·,·
Cc1ccc(CCNC(=O)CN2C(=O)COc3ccc(S(=O)(=O)N4CCCCCC4)cc32)cc1,–,?,·,·,·
CCOc1cc(CNCCc2ccc(S(N)(=O)=O)cc2)ccc1OCc1ccccc1,–,–,-54,?,?
COc1ccc(CNC(=O)c2cc(C3CC3)nc3c2cnn3C(C)C)cc1OC,–,–,–,–,–
CCN(CC)CCn1nc2c3c(cccc3c1=O)-c1ccccc1-2,–,?,-99,?,10µM
CC(C)N(C(=O)CSc1nnc(Cc2csc(Nc3ccccc3)n2)o1)C(C)C,–,–,-70,?,–
Cc1n(CC(=O)c2ccc(F)cc2)c2ccccc2[n+]1C,–,–,–,–,·
CC(=O)Nc1ccc(C(=O)N/N=C/c2cc(Br)cc(Br)c2O)cc1,–,?,–,–,25µM
CCc1ccccc1NC(=O)CN1C(=O)COc2ccc(S(=O)(=O)N3CCCCCC3)cc21,–,–,·,·,·
Cc1ccc(Cl)cc1N1CCN(C(=O)Cn2c(-c3cccs3)cc3cc(F)ccc32)CC1,–,–,·,–,–
CCOc1ccc(NC(=O)CSC2=NCCN2)cc1,–,–,–,–,–
CCOc1ccc(N2CC(c3nc4ccccc4n3CCCOc3ccccc3)CC2=O)cc1 (centres undefined),–,11µM,·,·,?
COc1cc(OC)cc(N(C(=O)C2COc3ccccc3O2)C(C(=O)NC2CCCCC2)c2ccc(O)cc2)c1 (centres undefined),–,–,-60,–,–
OC(c1ccccc1)(c1ccccc1)C1CCN(CCCOc2cccc(OC(F)(F)F)c2)CC1,·,·,-51,·,?
Cc1[nH]c2ccccc2c1C(=O)CCl,–,?,-107.3,11.2µM,·
CC1CCN(CCCNc2cc(NCCO)c([N+](=O)[O-])c3nonc23)CC1,–,–,–,–,–
COc1ccc(CNC(=O)C(C#N)c2nc3ccccc3nc2N2CCN(C)CC2)cc1 (centres undefined),–,–,-51.7,–,–
COCCNC(=O)c1cccc(OC2CCN(Cc3ccc(C(C)C)cc3)CC2)c1,–,–,-69.2,–,–
CC(C)c1ccc(NC(=O)C(c2ccccc2)N(Cc2ccco2)C(=O)CC2NC(=O)NC2=O)cc1 (centres undefined),–,?,-56,–,–
COc1ccc(Cc2nnc(NC(=O)Nc3cccc(OC)c3)s2)cc1,–,–,–,–,–
Cc1cc(Cl)ccc1NC(=S)NCc1ccc(F)cc1,–,–,-56.4,–,–
COCCNC(=O)CCn1c(=O)c2cc(OC)c(OC)cc2n(CC(=O)Nc2ccccc2OC)c1=O,–,–,·,–,–
O=C(N/N=C/c1ccc(O)cc1)NC12CC3CC(CC(C3)C1)C2,–,–,-74,–,–
O=C(NCCCN1CCOCC1)c1ccc2c(c1)N(Cc1cccc(Cl)c1)C(=O)c1ccccc1S2,11.2µM,?,·,·,·
SMILES,HepG2 tox,TGFb SMAD3 inh,IL-1B inflam inh,S2 tox,ATXN2 expr inh
CC(=O)C1=C(c2ccc(Br)cc2)N(C(C)=O)n2c(nnc2C2CCCCC2)S1,–,–,·,·,·
COc1ccc(C=CC(=O)c2ccc(OC)c(OC)c2O)cc1OC,–,–,?,–,–
Cc1cccc(NC(c2ccc(C)s2)c2ccc3ccc(C)nc3c2O)n1 (centres undefined),–,–,-74,–,?
Cc1nc(COc2ccccc2Cl)sc1-c1ccnc(N)n1,–,–,-61.6,·,–
CCCCCCCCn1cnc2c(N)c(C)c(C)cc21,20µM,?,–,–,–
CCN(N=O)c1ccc(/C=C2\C=Cc3ccccc32)cc1,–,–,·,·,·
CN(C)c1ccc(/C=C/c2cc[n+](C)c3ccc4ccccc4c23)cc1,–,2µM,·,·,·
